Data on 25 compounds can be found in PubChem BioAssay (EPA / NIEHS).

Structures are written as SMILES. Values joined by “and” are separate entries in the source; they are usually repeats but may differ in a detail not shown here. Equal entries are not always repeated. Inconclusive results are not listed. Where a structure was tested more than once in an assay, its records may differ in their call. Active and inactive are the calls of the source. How the source made its calls, unless noted: active means hit-call score of the fitted dose curve at least 0.9, where 1 is the maximum; inactive means score below 0.9.

Sequence of Estrogen receptor (Homo sapiens) (P03372 whole entry, looked up): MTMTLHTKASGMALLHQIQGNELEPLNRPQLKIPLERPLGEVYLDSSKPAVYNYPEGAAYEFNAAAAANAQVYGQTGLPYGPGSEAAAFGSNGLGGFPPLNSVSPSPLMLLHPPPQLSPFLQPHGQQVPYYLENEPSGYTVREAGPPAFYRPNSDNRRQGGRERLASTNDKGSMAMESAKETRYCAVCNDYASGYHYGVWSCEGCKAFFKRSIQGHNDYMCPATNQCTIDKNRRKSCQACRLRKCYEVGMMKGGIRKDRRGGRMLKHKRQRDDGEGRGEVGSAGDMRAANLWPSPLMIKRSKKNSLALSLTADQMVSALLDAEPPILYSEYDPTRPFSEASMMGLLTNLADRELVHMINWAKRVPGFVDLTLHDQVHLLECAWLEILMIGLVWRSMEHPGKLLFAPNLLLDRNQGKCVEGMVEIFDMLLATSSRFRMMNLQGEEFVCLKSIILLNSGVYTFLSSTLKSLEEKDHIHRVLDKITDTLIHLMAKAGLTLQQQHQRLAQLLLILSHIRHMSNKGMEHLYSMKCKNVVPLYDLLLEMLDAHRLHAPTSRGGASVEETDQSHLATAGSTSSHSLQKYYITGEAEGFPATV

Test system in the first test: not listed separately
In words: CCTE_Deisenroth_AIME_384WELL_CTox_Inactive: Cytotoxicity Assessment (CTOX) in CCTE's 384-well Estrogen Receptor Transactivation Assay without AIME metabolic competence (metabolism negative), Deisenroth Lab (AID 2284039; active means hit-call score of the fitted dose curve at least 0.9, where 1 is the maximum;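 further: cell viability via live-cell protease substrate cleaved to fluorescent probe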). Put shortly: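 Fluorescent protease-substrate viability readout after 24 h exposure of VM7Luc4E2 cells to conditioned medium. Chemicals (0.002–200 uM) first sat 2 h over alginate-water beads, no S9. Data fitted bidirectionally, loss of signal meaning viability loss.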
Turning to `O=C(O)CC(C(=O)O)S(=O)(=O)O` (stereo not given), the result was inactive.
Consider `O=C(O)c1cc(O)c2ccccc2c1O`, for which the AC50 (as a rule, the concentration giving half of the maximal activity seen) is 56.4 µM (active).
Consider `CCOC(=O)C1=NOC(c2ccccc2)(c2ccccc2)C1`, for which the outcome was inactive.
For the compound `CC(=O)/C=C/C1C(C)=CCCC1(C)C` (stereo not given), the compound was classed as inactive.
For `CC(C)(C)N`, the compound was classed as inactive.
For the compound `COC(=O)c1ccccc1C`, the outcome was inactive.
For `CC(=O)OCc1ccccc1`, the result was inactive.
Regarding `CCCCCCCCCC[N+](C)(CCCCCCCCCC)CCC[Si](OC)(OC)OC`, the AC50 is 100 µM (active).

The target in another test is Estrogen receptor (Homo sapiens) (UniProt P03372). The test can be described thus: CCTE_Deisenroth_AIME_384WELL_LUC_Shift: CCTE's 384-well Estrogen Receptor Transactivation Assay with AIME metabolic competence data shift (ERTA luciferase; difference in metabolism positive and negative), Deisenroth Lab (AID 2284041).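 Further: shift is response with S9 minus without S9 so positive means metabolism raised ER signal.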 Put shortly:
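Test chemicals (0.002–200 uM, 10-point) were pre-incubated 2 h with alginate microspheres containing phenobarbital/beta-naphthoflavone-induced male Sprague Dawley rat liver S9 or water, then medium was transferred to VM7Luc4E2 cells for 24 h luciferase readout; shift = S9-positive minus S9-negative normalized response.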
Turning to `CCCCNC(=S)NCCCC`, the result was inactive.
Turning to `CCCCCCCCC(CO)CCCCCC` (stereo not given), the result was inactive.
Turning to `CCCCNS(=O)(=O)c1ccc(C)cc1`, the AC50 is 0.0002 µM (active).
Turning to `O=C(O)C1CCC(C(=O)O)CC1` (stereo not given), the outcome was inactive.
In the case of `O=C(O)c1ccc2c(c1)C(=O)OC2=O`, the result was inactive.
As to `C=CCOC(=O)c1ccc(C(=O)OCC=C)c(C(=O)OCC=C)c1`, the outcome was inactive.
Regarding `O=C(O)CC(C(=O)O)S(=O)(=O)O` (stereo not given), the outcome was inactive.
Regarding `O=C(O)c1cc(O)c2ccccc2c1O`, the outcome was inactive.
Regarding `CC(C)(C)NC(=O)[C@H]1CC[C@H]2[C@@H]3CC[C@H]4NC(=O)C=C[C@]4(C)[C@H]3CC[C@]12C`, the result was inactive.
On to `CCOC(=O)C1=NOC(c2ccccc2)(c2ccccc2)C1`, for which the result was inactive.
Still for that read-out and setting: as for `CC(C)=CCCC(C)=CC#N`, the entry is “inactive”; as for `CO[Si](C)(C)OC`, “inactive”; as for `CC1(C)[C@@H]2CC[C@@]1(C)C(=O)C2`, “inactive”.
Regarding `CCCCCCOc1ccc(N)cc1`, the AC50 was 42.7 µM (active).
For `CC(=O)/C=C/C1C(C)=CCCC1(C)C` (stereo not given), the outcome was inactive.
For `CCC(C)(O)CCCC(C)C` (stereo not given), the AC50 is 67.7 µM (active).
In the case of `CC(C)(C)N`, the result was inactive.
For `COC(=O)c1ccccc1C`, the outcome was inactive.
The same measure, in the same setting: the same measure for `CCCCCCCCCCCCCC(=O)OC(C)C`: “inactive”.
In the case of `CC(=O)OCc1ccccc1`, the result was inactive.
The same measure, in the same setting: the same measure for `CCCCCCCCCC[N+](C)(CCCCCCCCCC)CCC[Si](OC)(OC)OC`: “inactive”.
The same measure, in the same setting: as for `Cc1ccc([N+](=O)[O-])cc1N`, the entry is “inactive”.

Test system in a further test: not listed separately
In words: CCTE_Shafer_MEA_dev_burst_rate: CCTE's Neural Network Formation Assay for Burst Rate, Shafer Lab (AID 2284042). Put shortly: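 Exposure ran continuously over 12 days of network development in rat cortical cultures, with compound refreshed during full media changes on DIV 5 and 9. Single-electrode bursts per recording time, well-mean over active electrodes, trapezoidal AUC across days 5–12, fitted downward relative to DMSO.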
As for `C[N+](C)(C)CCCNS(=O)(=O)C(F)(F)C(F)(F)C(F)(F)C(F)(F)C(F)(F)C(F)(F)C(F)(F)C(F)(F)F`, the compound was classed as inactive.
Still for that read-out and setting: the same measure for `Cc1noc(NS(=O)(=O)c2ccc(N)cc2)c1C`: “inactive”; for `Cc1c(C(=O)c2c[nH]n(C)c2=O)ccc(S(C)(=O)=O)c1C1=NOCC1`: “inactive”.

Test system in another test: not listed separately
In words: CCTE_Shafer_MEA_dev_bursting_electrodes_number: CCTE's Neural Network Formation Assay for Number of Bursting Electrodes, Shafer Lab (AID 2284043; active means hit-call score of the fitted dose curve at least 0.9, where 1 is the maximum;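 on AC50: potency is for loss of bursting electrodes relative to DMSO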). Put shortly:
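Number of electrodes reaching ≥1 burst every 2 min was recorded at DIV 5, 7, 9 and 12 and collapsed as trapezoidal area under the curve. Cultures were rat cortical neurons on MEA plates, dosed continuously from plating with medium and treatment refreshed on DIV 5 and 9.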
As to `C[N+](C)(C)CCCNS(=O)(=O)C(F)(F)C(F)(F)C(F)(F)C(F)(F)C(F)(F)C(F)(F)C(F)(F)C(F)(F)F`, the AC50 was 1.55 µM (active) and 4.37 µM (active).
As for `Cc1noc(NS(=O)(=O)c2ccc(N)cc2)c1C`, the call was inactive.
For `Cc1c(C(=O)c2c[nH]n(C)c2=O)ccc(S(C)(=O)=O)c1C1=NOCC1`, the result was inactive.

Test system in the next test: not listed separately
The test can be described thus: CCTE_Shafer_MEA_dev_per_burst_interspike_interval: CCTE's Neural Network Formation Assay for Burst Interspike Interval, Shafer Lab (AID 2284044).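 On AC50: potency for a decrease of within-burst interspike interval below DMSO level.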 The method in brief:
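Readout is the average time between spikes inside single-electrode bursts, taken as a well mean across bursting electrodes. Cortical neurons from rat developed networks on MEA plates under continuous 12-day exposure; recordings on days 5, 7, 9 and 12 were integrated by trapezoidal AUC.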
Take `C[N+](C)(C)CCCNS(=O)(=O)C(F)(F)C(F)(F)C(F)(F)C(F)(F)C(F)(F)C(F)(F)C(F)(F)C(F)(F)F`: the concentration at half-maximal activity (AC50) is 2.98 µM (active) and the call was inactive.
Turning to `Cc1noc(NS(=O)(=O)c2ccc(N)cc2)c1C`, the outcome was inactive.
In the case of `Cc1c(C(=O)c2c[nH]n(C)c2=O)ccc(S(C)(=O)=O)c1C1=NOCC1`, the result was inactive.

Test system in another test: not listed separately
In words: CCTE_Shafer_MEA_dev_burst_duration_mean: CCTE's Neural Network Formation Assay for Mean Burst Duration, Shafer Lab (AID 2284045).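 On AC50: curve fitted for loss meaning shorter burst duration than DMSO.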 The method in brief: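 Mean single-electrode burst duration (first to last spike), averaged over bursting electrodes per well, then integrated as area-under-curve across recordings at days 5, 7, 9 and 12. Rat cortical cultures on MEAs, compound present from plating, refreshed at feeds.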
For `C[N+](C)(C)CCCNS(=O)(=O)C(F)(F)C(F)(F)C(F)(F)C(F)(F)C(F)(F)C(F)(F)C(F)(F)C(F)(F)F`, the outcome was inactive.
For the compound `Cc1noc(NS(=O)(=O)c2ccc(N)cc2)c1C`, the concentration at half-maximal activity (AC50) is 24.1 µM (active).
Turning to `Cc1c(C(=O)c2c[nH]n(C)c2=O)ccc(S(C)(=O)=O)c1C1=NOCC1`, the result was inactive.

Test system in the next test: not listed separately
The test can be described thus: CCTE_Shafer_MEA_dev_interburst_interval_mean: CCTE's Neural Network Formation Assay for Mean Interburst Interval, Shafer Lab (AID 2284046).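 Further: curve fitted for decrease in interburst interval relative to DMSO.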 Put shortly: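 Primary rat cortical neurons on PEI-coated 48-well MEA plates (laminin added with cells at plating) (16 electrodes/well), exposed from plating day 0 with renewal at DIV 5 and 9. Mean inter-burst interval averaged over bursting electrodes, AUC across days 5, 7, 9, 12; DMSO baseline.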
Regarding `C[N+](C)(C)CCCNS(=O)(=O)C(F)(F)C(F)(F)C(F)(F)C(F)(F)C(F)(F)C(F)(F)C(F)(F)C(F)(F)F`, the AC50 is 2.43 µM (active) and 4.96 µM (active).
Take `Cc1noc(NS(=O)(=O)c2ccc(N)cc2)c1C`: the outcome was inactive.
Take `Cc1c(C(=O)c2c[nH]n(C)c2=O)ccc(S(C)(=O)=O)c1C1=NOCC1`: the result was inactive.

Test system in a further test: not listed separately
The test can be described thus: CCTE_Shafer_MEA_dev_inter_network_spike_interval_mean: CCTE's Neural Network Formation Assay for Mean Inter-network Spike Interval, Shafer Lab (AID 2284047). The method in brief:
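Mean time between consecutive network-spike peaks, recorded extracellularly (adaptive spike detection) on DIV 5, 7, 9 and 12, summarized as trapezoidal AUC. Rat cortical cultures on MEAs dosed continuously days 0–12, re-dosed at feeds; loss-of-signal fit relative to DMSO.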
As to `C[N+](C)(C)CCCNS(=O)(=O)C(F)(F)C(F)(F)C(F)(F)C(F)(F)C(F)(F)C(F)(F)C(F)(F)C(F)(F)F`, the result was inactive.
On to `Cc1noc(NS(=O)(=O)c2ccc(N)cc2)c1C`, for which the compound was called inactive.
For `Cc1c(C(=O)c2c[nH]n(C)c2=O)ccc(S(C)(=O)=O)c1C1=NOCC1`, the compound was called inactive.

Test system in another test: not listed separately
The test can be described thus: CCTE_Shafer_MEA_dev_network_spike_number: CCTE's Neural Network Formation Assay for Number of Network Spikes, Shafer Lab (AID 2284048).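 On AC50: fit as a loss of signal meaning fewer network spikes than DMSO.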 The method in brief: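 Number of network spikes (coordinated firing across electrodes) recorded on days 5, 7, 9 and 12 and summarised as area under the curve. Rat cortical cultures on MEA, continuous compound exposure with full medium/treatment exchange at DIV 5 and 9.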
With `C[N+](C)(C)CCCNS(=O)(=O)C(F)(F)C(F)(F)C(F)(F)C(F)(F)C(F)(F)C(F)(F)C(F)(F)C(F)(F)F`, the AC50 was 1.43 µM (active) and the call was inactive.
Consider `Cc1noc(NS(=O)(=O)c2ccc(N)cc2)c1C`, for which the compound was called inactive.
Turning to `Cc1c(C(=O)c2c[nH]n(C)c2=O)ccc(S(C)(=O)=O)c1C1=NOCC1`, the result was inactive.

Test system in another test: not listed separately
The test can be described thus: CCTE_Shafer_MEA_dev_network_spike_peak: CCTE's Neural Network Formation Assay for Mean Number of Electrodes in Network Spike, Shafer Lab (AID 2284049).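 On AC50: fitted for loss of signal meaning fewer electrodes in network spikes than DMSO.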 The method in brief:
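Rat cortical primary culture, 1.5 x 10^5 cells/well, 48-well MEA (16 electrodes/well). Dosing day 0 through DIV 12, full media/compound exchange DIV 5, 9. AxIS adaptive spike detection; AUC over days 5/7/9/12; loss-of-signal vs DMSO.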
Take `C[N+](C)(C)CCCNS(=O)(=O)C(F)(F)C(F)(F)C(F)(F)C(F)(F)C(F)(F)C(F)(F)C(F)(F)C(F)(F)F`: the AC50 is 1.11 µM (active) and 1.4 µM (active).
Consider `Cc1noc(NS(=O)(=O)c2ccc(N)cc2)c1C`, for which the call was inactive.
On the same count and under the same terms, the same measure for `Cc1c(C(=O)c2c[nH]n(C)c2=O)ccc(S(C)(=O)=O)c1C1=NOCC1`: “inactive”.

Test system in a further test: not listed separately
In words: CCTE_Shafer_MEA_dev_spike_duration_mean: CCTE's Neural Network Formation Assay for Mean Spike Duration, Shafer Lab (AID 2284051).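 On AC50: potency for a decrease in mean network spike duration versus DMSO.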 Put shortly:
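Spontaneous activity was recorded on days 5, 7, 9 and 12 from rat cortical cultures grown on microelectrode arrays and dosed continuously from day 0, with media and compound renewed after the DIV 5 and 9 recordings. Network-spike duration was collapsed by area under the curve.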
Turning to `C[N+](C)(C)CCCNS(=O)(=O)C(F)(F)C(F)(F)C(F)(F)C(F)(F)C(F)(F)C(F)(F)C(F)(F)C(F)(F)F`, the concentration at half-maximal activity (AC50) is 2.58 µM (active) and the outcome was inactive.
Take `Cc1noc(NS(=O)(=O)c2ccc(N)cc2)c1C`: the call was inactive.
`Cc1c(C(=O)c2c[nH]n(C)c2=O)ccc(S(C)(=O)=O)c1C1=NOCC1`: the call was inactive.
